From PubChem BioAssay
S2 tox = cell viability loss in ATXN counter-screen; S2 cells (HEK-293 line with an ATXN2-luciferase reporter) viability, CellTiter-Fluor protease fluorescence, 24 h; Potency, µM (doses to about 56.7 µM), usual class: cytotoxic; 400,000 compounds, 0.49% hits; AID 651635; note: nearly all actives have a fitted effect of over 40% in size
TGFb inhibitor = blocks TGF-b signaling; AID 588855; 410,000 compounds, 1.2% hits; Potency, µM (doses to about 46.1 µM), hits mostly inhibitors; HepG2 CAGA-GFP TGF-b/SMAD3 reporter, GFP fluorescence, 18 h; TGF-beta stimulated, 500 pg/mL final; note: nearly all actives have a fitted effect of over 65% in size
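Using HEPG2 CAGA-GFP reporter cells at 1000 cells/well, we pinned test compounds, stimulated with recombinant TGF-beta (500 pg/mL final) and measured total well GFP after 18 h.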
D3 antag = antagonists of human D3 dopamine receptor. D3R cells, DiscoveRx beta-arrestin luminescence, antagonist mode; active compounds read low. AID 652054. 360,000 compounds, 2.5% hits. max response, negative = inhibition, %; in the data active = max response below about -50%; inconclusive = no clear call, values can overlap the other calls
Target sequence (P35462 whole entry, looked up): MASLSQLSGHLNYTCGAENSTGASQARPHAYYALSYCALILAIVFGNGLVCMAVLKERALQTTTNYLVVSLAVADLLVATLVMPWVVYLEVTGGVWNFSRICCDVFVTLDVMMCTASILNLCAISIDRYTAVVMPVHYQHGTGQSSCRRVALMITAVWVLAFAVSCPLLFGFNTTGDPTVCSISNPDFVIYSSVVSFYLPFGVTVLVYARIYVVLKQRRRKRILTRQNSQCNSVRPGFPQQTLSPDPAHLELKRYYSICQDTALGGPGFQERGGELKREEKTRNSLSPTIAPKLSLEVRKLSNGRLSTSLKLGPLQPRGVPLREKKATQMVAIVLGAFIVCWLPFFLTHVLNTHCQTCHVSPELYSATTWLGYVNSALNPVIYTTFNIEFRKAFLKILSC
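Cells plated overnight at 1500 cells/well, then exposed to library compounds with dopamine controls for 90 minutes at 37 degrees C. DiscoveRx reagent added for 30–60 minutes at room temperature; luminescence read, quantitative HTS format.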
D3 ag = agonists of human D3 dopamine receptor. 410,000 compounds, 0.58% hits. D3R DiscoveRx beta-arrestin cells, luminescence, 90 min. P35462. max activation, %; in the data active = max activation above about 30%
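Cells at 1500/well, incubated overnight, then treated with pinned compounds (dopamine as control) for 90 min at 37 degrees C. DiscoveRx reagent added for 30 - 60 minutes at room temperature; luminescence read.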
ATXN2 expr inh = inhibitors of ATXN2 expression; HEK-293 ATXN2-luciferase reporter, luminescence, 24 h; Potency, µM (top dose mostly 57 µM), actives largely listed as inhibitors; 360,000 compounds, 0.72% hits; AID 1745845; note: nearly all actives have a fitted effect of over 55% in size
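ATXN2-luciferase reporter cells (luciferase flanked by upstream and downstream ATXN2 gene portions) were treated 24 h at 37 °C with compounds at up to 57 uM. SteadyGlo luminescence gave expression; GF-AFC fluorescence gave viability.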
HepG2 tox = counter-screen for TGF-b inhibitors: cytotoxicity in HepG2 cells; HepG2 CAGA-GFP viability, ATP luminescence, 18 h; Potency, µM (titrated, usually from 46.1 µM), usual class: cytotoxic; 410,000 compounds, 0.76% hits; AID 588856
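HepG2 CAGA-GFP cells (1000/well, DMEM with 1% FBS) received compound, then TGF-beta at 500 pg/mL final, and were incubated 18 hours at 37 degrees C. Viability was read by CellTiter-Glo luminescence. Media-only wells were set as complete cell-killing and DMSO as no toxicity.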
A number is an active result; n = inactive; u = inconclusive; x = not tested or not shown; ! = not active in a repeat; [ ] = another dose, or the depositor's remark. A selection: hits, their analogues and other compounds. The true share with any hit is near 4.8%. Unless noted, calls come from the whole dose curve; as a rule, active = well fitted curve in the direction sought with a large enough effect; inconclusive = small, poorly fitted or top-dose-only effect, or another doubt; inactive = no such curve, though single readings can be large; an effect the other way counts as inactive or inconclusive.

SMILES | S2 tox | TGFb inhibitor | D3 antag | D3 ag | ATXN2 expr inh | HepG2 tox
O=C(Nc1nc(-c2ccccc2)c(-c2ccccc2)o1)c1ccc(F)cc1 | n | n | -100.1 | n | n | n
CC(C)c1ccc(NC(=O)c2cn(C3CCCC3)c(=O)c3c2c2ccccc2n3C)cc1 | x | n | x | n | x | n
Cc1ccc(C)c(NC(=O)CN2C(=O)CCc3cc(S(=O)(=O)N4CCCCC4)ccc32)c1 | n | n | x | n | n | n
Cc1ccc2c(c1)-c1c(ssc1=S)C(C)(C)N2C(=O)c1ccco1 | n | u | -62 | n | u | n
CCOc1cc(/C=C2\N=C(SC(C)C(N)=O)N(c3ccc(OC(F)F)cc3)C2=O)ccc1O (configuration not stated) | u | n | -56.5 | n | u | n
Cc1cccc(-n2c3nc(=O)[nH]c(=O)c-3cc3ccc(Cl)cc32)c1C | n | n | x | n | n | n
Cc1ccc(-c2nc3c(C)cccn3c2Nc2ccccc2C)s1 | u | u | x | n | n | n
COc1cccc(OCC(O)CN2CCN(c3ccccn3)CC2)c1 (configuration not stated) | n | n | u | 34.7 | n | n
Cc1ccc(CNC(=O)c2c(-c3cccc(Br)c3)noc2C)o1 | n | n | x | n | n | n
CCC1=NN(C(=O)c2cccc(Br)c2)C(O)(c2ccc(Br)cc2)C1 (configuration not stated) | u | 8.9µM | n | n | u | n
COc1ccc(C(=O)NNC(=O)c2cc3cc([N+](=O)[O-])ccc3oc2=O)cc1OC | n | n | -53 | n | n | n
C=C(C)c1cccc(C(C)(C)NC(=O)NC2CCN(Cc3ccccc3)CC2)c1 | n | u | -77 | n | x | n
CCCOc1ccc(C2=NC(c3ccc(F)cc3)=Nc3ccc(OC)cc3N2)cc1 | n | u | x | n | n | n
CCC1CCCCN1C(=O)c1ccc2c(c1)N(Cc1cccc(Cl)c1)C(=O)c1ccccc1S2(=O)=O (configuration not stated) | x | n | x | n | x | n
CCOC(=O)COc1c(OC)cc(Cl)cc1C1Nc2ccccc2C(=O)N1c1ccccc1 (configuration not stated) | n | n | -58.9 | n | n | n
CCCCn1c2c(c(=N)c3ccccc31)CCC2 | n | n | n | n | n | n
COc1cccc(CNC(=O)c2ccc(CN3CC(=O)N4CCCCC4C3=O)cc2)c1 (configuration not stated) | x | n | x | n | x | n
O=C(/C=C/c1ccccc1)Nc1ncn[nH]1 | u | 10µM | u | n | u | n
CC(NC(=O)CCl)c1ccc(Cl)c(Cl)c1 (configuration not stated) | u | u | u | n | u | 17.8µM
Cc1ccccc1C(=O)Nc1ccc(C(=O)N2CCCC(O)c3cc(Cl)ccc32)c(C)c1 (configuration not stated) | n | x | x | n | n | x
COc1ccc(-c2cc3nc(C)c(CCC(=O)NC(C)c4ccccc4)c(C)n3n2)c(OC)c1 (configuration not stated) | n | u | x | n | n | n
COc1nccnc1NS(=O)(=O)c1ccc(NC(=S)NC(=O)c2ccc(F)cc2)cc1 | n | n | -64.7 | n | n | n
Cc1ccccc1OCC(O)CN1CCN(CC(O)COc2ccccc2C)CC1 (configuration not stated) | u | n | -57 | n | n | n
CCc1cccc(NC(=O)C(NS(=O)(=O)c2ccc3nc(C)sc3c2)C(C)C)c1 (configuration not stated) | n | n | x | n | n | n
c1ccc(Cn2c(CNc3nc4ccccc4n3CCN3CCOCC3)nc3ccccc32)cc1 | n | n | -54.2 | n | n | n
SMILES | S2 tox | TGFb inhibitor | D3 antag | D3 ag | ATXN2 expr inh | HepG2 tox
Cc1c2cnn(CC(=O)NCc3ccc(F)cc3)c(=O)c2c(C)n1Cc1cccc(Cl)c1 | x | n | x | n | x | n
CC(NC(=O)C1CCCC1)c1ccc(Br)cc1 (configuration not stated) | n | n | n | n | x | n
O=S(=O)(c1cccc(Br)c1)N1CCN(c2nc(-c3cccs3)nc3ccccc23)CC1 | x | n | x | x | x | n
O=S1(=O)CC(N2CCC(Cc3ccccc3)CC2)CN1C1CCCCC1 (configuration not stated) | n | n | -78 | n | n | n
Cc1c(C(=O)NC2CCN(Cc3ccccc3)C2)oc2ccc(Br)cc12 (configuration not stated) | n | u | -59 | n | n | n
CN1CCN(c2nc(-c3cccs3)cc(C(F)(F)F)n2)CC1 | n | n | -94 | n | n | n
CC(=O)c1cccc(NC(=O)CSc2n[nH]c(-c3ccncc3)n2)c1 | n | n | n | n | n | n
COc1cccc(OCC(O)CN2CCN(c3ncccn3)CC2)c1 (configuration not stated) | n | u | n | n | n | n
COc1ccc(N(CC(=O)Nc2cc(C)ccc2C)S(=O)(=O)c2c(C)noc2C)cc1 | n | n | n | n | n | n
CCOc1ccc(N2CC(c3nc4ccccc4n3Cc3cccc(C)c3)CC2=O)cc1 (configuration not stated) | u | u | x | n | u | n
COc1ccc(NC(=O)NNC(=O)CCc2ccc(O)c(O)c2)cc1OC | u | n | n | 51.1 | n | n
O=C(c1ccc(F)cc1)C1CCN(Cc2ccc(F)cc2)CC1 | u | n | -88 | n | n | n
CC(O)(c1cccc(F)c1)c1nc(-c2cc(F)cc(F)c2)cs1 (configuration not stated) | u | 11µM | n | n | n | n
COc1ccc(-n2ccc(-c3sc(NCc4cc(OC)c5c(c4)OCO5)nc3C)n2)cc1 | n | x | x | x | x | x
COC(=O)c1ccc2nc(NC(=O)CCS(=O)(=O)c3ccccc3)sc2c1 | n | u | n | n | n | n
CS(=O)(=O)N1CCN(c2ccc(NC(=O)c3ccc(-c4ccc(Cl)cc4)o3)cc2)CC1 | n | n | n | n | n | n
CCc1ccc(/C=C2\SC(=S)N(CCCC(=O)Nc3ccccc3C(=O)O)C2=O)cc1 | n | n | n | n | n | n
CC1(Oc2ccccc2)CCN(Cc2csc3ccccc23)C1 (configuration not stated) | n | n | -83 | n | n | n
CCSc1nnc(NC(=O)NC(CC)(C(F)(F)F)C(F)(F)F)s1 | u | 12.6µM | n | n | u | n
COC(=O)Cc1c(C)c2ccc3c(c2oc1=O)CN(Cc1ccccc1OC)CO3 | x | n | x | n | n | n
COc1cc(=O)n2c(c1C(=O)N(C)Cc1nonc1C)CCN(Cc1ccccc1F)CC2 | n | x | x | x | x | x
CC1c2ccccc2CN1NC(=O)c1ccc(Cl)c(S(N)(=O)=O)c1 (configuration not stated) | n | x | x | 51.3 | n | x
CCOc1cccc(CNCCNC(=O)c2nonc2N)c1 | n | n | -50.4 | n | n | n
N#CN=c1snc(-c2ccccc2)n1-c1ccc(Br)cc1 | x | n | x | x | x | n
COc1ccc2c(c1)Sc1ccccc1N2CCN(C)C | n | n | -81 | n | n | n
CCN1CCN(Cc2ccc(NC(=O)c3ccc(C)c(NC(=O)c4nccnc4N)c3)cc2C(F)(F)F)CC1 | u | u | n | n | 28.2µM | n
Cc1ccc(S(=O)(=O)CCC(=O)c2ccc(F)cc2)cc1 | n | u | n | n | n | n
CC(=O)Nc1ccc(OCC(O)CN2CCN(c3cccc(Cl)c3)CC2)cc1 (configuration not stated) | n | n | n | 34.5 | n | n
CCCNC(=O)C1(C)CCCN(CCC(=O)c2ccccc2)C1 (configuration not stated) | n | 15.8µM | n | n | n | 14.1µM
